Calls of active or inactive are those of the source. The calls were made as follows: active = hit-call score of the fitted dose curve at least 0.9, where 1 is the maximum; inactive = score below 0.9.

Read-out in one assay: Monocyte Chemoattractant Protein-1 (MCP1), CCL2 (gene 6347)
In words: BSK_LPS_MCP1: BioMAP Diversity Plus: LPS Assay for Monocyte Chemoattractant Protein-1 (MCP1) Biomarker Activity (AID 2283081). The settings on record: primary human HUVEC with PBMC; actives raise or lower the signal. In short, it runs like this:
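Values derive from bidirectional fitting against DMSO of ELISA-measured MCP-1 in a human primary endothelial and mononuclear cell co-culture, 24 h after chemical addition under LPS activation.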
Turning to `NC(=O)CCl`, the result was inactive.

Turning to `Oc1ccc(Cc2ccc(O)cc2)cc1`, the result was inactive.

Consider `CCOP(=O)(OCC)OC(=CCl)c1ccc(Cl)cc1Cl`, for which the result was inactive.

With `CCCCN(CCCC)C(=S)[S-].CCCCN(CCCC)C(=S)[S-].[Ni+2]`, the result was inactive.

In the case of `O=C(Cc1ccccc1)OCCc1ccccc1`, the outcome was inactive.

Turning to `O=[N+]([O-])c1ccc(Nc2ccccc2)cc1`, the result was inactive.

As for `COc1ccccc1N`, the outcome was inactive.

On to `N#Cc1cccnc1`, for which the outcome was inactive.

Read-out in a further assay: not listed separately
Briefly: BSK_LPS_PGE2: BioMAP Diversity Plus: LPS Assay for Prostaglandin E2 (PGE2) Biomarker Activity (AID 2283082). The settings on record: primary human HUVEC with PBMC; actives raise or lower the signal. In short, it runs like this: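 HUVEC plus human PBMC co-culture stimulated with LPS; secreted PGE2 quantified by ELISA 24 h after chemical dosing. Activity fitted bidirectionally against DMSO baseline; parallel SRB staining (0.1% SRB after 10% TCA fixation, 560 nm) flags overt cytotoxicity.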
As to `Cc1ccc2nc3sc(=O)sc3nc2c1`, the half-maximal activity concentration (AC50) was 1.2 µM (active).

Turning to `Nc1c(Oc2ccccc2)cc(O)c2c1C(=O)c1ccccc1C2=O`, the result was inactive.

In the case of `Cc1cc(C)cc(C)c1`, the result was inactive.

`CCN(CC)C(=O)C(Cl)=C(C)OP(=O)(OC)OC`: the outcome was inactive.

Turning to `Oc1cccc(-c2ccccc2)c1`, the AC50 was 8.25 µM (active).

Regarding `[Cl][Sn]([c]1ccccc1)([c]1ccccc1)[c]1ccccc1`, the result was inactive.

On to `OCCCCO`, for which the result was inactive.

Regarding `OCCN(CCO)CCO`, the outcome was inactive.

Turning to `CCOC(=O)C(SP(=S)(OC)OC)c1ccccc1` (centres undefined), the outcome was inactive.

With `OC(Cc1ccccc1Cl)(Cn1cncn1)C1(Cl)CC1` (centres undefined), the AC50 was 2.02 µM (active).

For the compound `CCC(C)(C#N)N=NC(C)(C#N)CC` (centres undefined), the outcome was inactive.

Regarding `C[C@]12CC[C@@H](O)C[C@@H]1CC[C@@H]1[C@@H]2CC[C@]2(C)C(=O)CC[C@@H]12`, the outcome was inactive.

Turning to `Cc1ccccc1OP(=O)(Oc1ccccc1)Oc1ccccc1`, the result was inactive.

Turning to `Oc1cc(Cl)c(Cl)cc1Cl`, the outcome was inactive.

`O=C(O)COc1cc(Cl)c(Cl)cc1Cl`: the outcome was inactive.

As to `Cc1cc(Cl)ccc1OC(C)C(=O)O` (centres undefined), the result was inactive.

Take `O=C(CCl)NCO`: the result was inactive.

In the case of `Clc1cccc(Cl)c1Cl`, the outcome was inactive.

Turning to `Cc1c([N+](=O)[O-])c(C)c([N+](=O)[O-])c(C(C)(C)C)c1[N+](=O)[O-]`, the outcome was inactive.

For `CC(C)(C)c1cc([N+](=O)[O-])cc(C(C)(C)C)c1O`, the outcome was inactive.

`O=C1C=CC(=O)c2ccccc21`: the outcome was inactive.

Consider `Clc1cccc(Cl)c1`, for which the outcome was inactive.

In the case of `O=C(N[C@H]1CN2CCC1CC2)c1ccc2c(c1)OCCO2`, the AC50 is 2.86 µM (active).

`COCC(=O)N(c1c(C)cccc1C)[C@H](C)C(=O)OC`: the outcome was inactive.

For `NC(=O)CCl`, the result was inactive.

On to `Oc1ccc(Cc2ccc(O)cc2)cc1`, for which the result was inactive.

In the case of `CCOP(=O)(OCC)OC(=CCl)c1ccc(Cl)cc1Cl`, the result was inactive.

In the case of `CCCCN(CCCC)C(=S)[S-].CCCCN(CCCC)C(=S)[S-].[Ni+2]`, the outcome was inactive.

`O=C(Cc1ccccc1)OCCc1ccccc1`: the result was inactive.

As for `O=[N+]([O-])c1ccc(Nc2ccccc2)cc1`, the outcome was inactive.

On to `COc1ccccc1N`, for which the outcome was inactive.

In the case of `N#Cc1cccnc1`, the result was inactive.

Read-out in the next assay: Macrophage colony-stimulating factor (MCSF), CSF1 (gene 1435)
In words: BSK_LPS_MCSF: BioMAP Diversity Plus: LPS Assay for Macrophage colony-stimulating factor (MCSF) Biomarker Activity (AID 2283083). The settings on record: primary human HUVEC with PBMC; actives raise or lower the signal. In short, it runs like this: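 Bidirectional fit versus DMSO of ELISA-measured M-CSF in co-cultured human umbilical vein endothelial cells and PBMC, sampled 24 h after dosing.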
In the case of `Cc1ccc2nc3sc(=O)sc3nc2c1`, the result was inactive.

For `Nc1c(Oc2ccccc2)cc(O)c2c1C(=O)c1ccccc1C2=O`, the outcome was inactive.

Regarding `Cc1cc(C)cc(C)c1`, the outcome was inactive.

Turning to `CCN(CC)C(=O)C(Cl)=C(C)OP(=O)(OC)OC`, the result was inactive.

As for `Oc1cccc(-c2ccccc2)c1`, the outcome was inactive.

In the case of `[Cl][Sn]([c]1ccccc1)([c]1ccccc1)[c]1ccccc1`, the AC50 is 0.138 µM (active).

With `OCCCCO`, the result was inactive.

As for `OCCN(CCO)CCO`, the outcome was inactive.

As for `CCOC(=O)C(SP(=S)(OC)OC)c1ccccc1` (centres undefined), the result was inactive.

Regarding `OC(Cc1ccccc1Cl)(Cn1cncn1)C1(Cl)CC1` (centres undefined), the outcome was inactive.

Turning to `CCC(C)(C#N)N=NC(C)(C#N)CC` (centres undefined), the outcome was inactive.

As to `C[C@]12CC[C@@H](O)C[C@@H]1CC[C@@H]1[C@@H]2CC[C@]2(C)C(=O)CC[C@@H]12`, the result was inactive.

For the compound `Cc1ccccc1OP(=O)(Oc1ccccc1)Oc1ccccc1`, the AC50 was 20 µM (active).

For `Oc1cc(Cl)c(Cl)cc1Cl`, the AC50 was 20 µM (active).

Take `O=C(O)COc1cc(Cl)c(Cl)cc1Cl`: the outcome was inactive.

`Cc1cc(Cl)ccc1OC(C)C(=O)O` (centres undefined): the result was inactive.

As for `O=C(CCl)NCO`, the outcome was inactive.

For the compound `Clc1cccc(Cl)c1Cl`, the result was inactive.

For the compound `Cc1c([N+](=O)[O-])c(C)c([N+](=O)[O-])c(C(C)(C)C)c1[N+](=O)[O-]`, the outcome was inactive.

For the compound `CC(C)(C)c1cc([N+](=O)[O-])cc(C(C)(C)C)c1O`, the AC50 was 0.452 µM (active).

For `O=C1C=CC(=O)c2ccccc21`, the AC50 was 1.82 µM (active).

As for `Clc1cccc(Cl)c1`, the result was inactive.

`O=C(N[C@H]1CN2CCC1CC2)c1ccc2c(c1)OCCO2`: the outcome was inactive.

For the compound `COCC(=O)N(c1c(C)cccc1C)[C@H](C)C(=O)OC`, the result was inactive.

On to `NC(=O)CCl`, for which the result was inactive.

With `Oc1ccc(Cc2ccc(O)cc2)cc1`, the result was inactive.

In the case of `CCOP(=O)(OCC)OC(=CCl)c1ccc(Cl)cc1Cl`, the AC50 is 22.5 µM (active).

Turning to `CCCCN(CCCC)C(=S)[S-].CCCCN(CCCC)C(=S)[S-].[Ni+2]`, the outcome was inactive.

As for `O=C(Cc1ccccc1)OCCc1ccccc1`, the outcome was inactive.

For `O=[N+]([O-])c1ccc(Nc2ccccc2)cc1`, the result was inactive.

Turning to `COc1ccccc1N`, the result was inactive.

Regarding `N#Cc1cccnc1`, the outcome was inactive.

Read-out in the next assay: Tissue Factor, F3 (gene 2152)
Briefly: BSK_LPS_TissueFactor: BioMAP Diversity Plus: LPS Assay for Tissue Factor Biomarker Activity (AID 2283084). Particulars: primary human HUVEC with PBMC; actives raise or lower the signal. Summed up: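 Read-out: CD142 ELISA, 24 h. System: LPS-driven human endothelial/PBMC co-culture. Analysis: up- or down-signal fitted against DMSO.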
Regarding `Cc1ccc2nc3sc(=O)sc3nc2c1`, the result was inactive.

Consider `Nc1c(Oc2ccccc2)cc(O)c2c1C(=O)c1ccccc1C2=O`, for which the AC50 is 2.54 µM (active).

For `Cc1cc(C)cc(C)c1`, the outcome was inactive.

As to `CCN(CC)C(=O)C(Cl)=C(C)OP(=O)(OC)OC`, the outcome was inactive.

Consider `Oc1cccc(-c2ccccc2)c1`, for which the AC50 is 33.3 µM (active).

Take `[Cl][Sn]([c]1ccccc1)([c]1ccccc1)[c]1ccccc1`: the AC50 is 0.308 µM (active).

In the case of `OCCCCO`, the result was inactive.

For `OCCN(CCO)CCO`, the outcome was inactive.

Turning to `CCOC(=O)C(SP(=S)(OC)OC)c1ccccc1` (centres undefined), the result was inactive.

`OC(Cc1ccccc1Cl)(Cn1cncn1)C1(Cl)CC1` (centres undefined): the result was inactive.

As for `CCC(C)(C#N)N=NC(C)(C#N)CC` (centres undefined), the outcome was inactive.

`C[C@]12CC[C@@H](O)C[C@@H]1CC[C@@H]1[C@@H]2CC[C@]2(C)C(=O)CC[C@@H]12`: the outcome was inactive.

Turning to `Cc1ccccc1OP(=O)(Oc1ccccc1)Oc1ccccc1`, the outcome was inactive.

On to `Oc1cc(Cl)c(Cl)cc1Cl`, for which the result was inactive.

Take `O=C(O)COc1cc(Cl)c(Cl)cc1Cl`: the outcome was inactive.

For `Cc1cc(Cl)ccc1OC(C)C(=O)O` (centres undefined), the result was inactive.

On to `O=C(CCl)NCO`, for which the outcome was inactive.

For the compound `Clc1cccc(Cl)c1Cl`, the outcome was inactive.

Turning to `Cc1c([N+](=O)[O-])c(C)c([N+](=O)[O-])c(C(C)(C)C)c1[N+](=O)[O-]`, the outcome was inactive.

Take `CC(C)(C)c1cc([N+](=O)[O-])cc(C(C)(C)C)c1O`: the outcome was inactive.

Take `O=C1C=CC(=O)c2ccccc21`: the AC50 is 1.52 µM (active).

As to `Clc1cccc(Cl)c1`, the result was inactive.

With `O=C(N[C@H]1CN2CCC1CC2)c1ccc2c(c1)OCCO2`, the outcome was inactive.

Consider `COCC(=O)N(c1c(C)cccc1C)[C@H](C)C(=O)OC`, for which the outcome was inactive.

Regarding `NC(=O)CCl`, the outcome was inactive.

Regarding `Oc1ccc(Cc2ccc(O)cc2)cc1`, the result was inactive.

On to `CCOP(=O)(OCC)OC(=CCl)c1ccc(Cl)cc1Cl`, for which the AC50 was 11.9 µM (active).

Regarding `CCCCN(CCCC)C(=S)[S-].CCCCN(CCCC)C(=S)[S-].[Ni+2]`, the outcome was inactive.

Consider `O=C(Cc1ccccc1)OCCc1ccccc1`, for which the outcome was inactive.

Consider `O=[N+]([O-])c1ccc(Nc2ccccc2)cc1`, for which the outcome was inactive.

As to `COc1ccccc1N`, the outcome was inactive.

As to `N#Cc1cccnc1`, the outcome was inactive.

A word on the AC50: it is the midpoint of the concentration-response curve, whichever way the signal moves.

The values above are taken from PubChem BioAssay (EPA / NIEHS).
